Laboratory results as given in the supplement of paper PMC6555819.

How the values were obtained:
Test in all cases: PBM binding z-score (relative to random genomic background probes); higher = stronger binding; sequences stand for … in GC…GCGATTGACAGCGTAGAATGAAGG
[1] = test system: PPARg:RXRa DBDmut IVT, anti-RXR (DBD mutation: RXRa K156A/R161A, NR concentration 270 nM, RXRa partner concentration 90 nM)
Method in brief: (§1)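 Custom Agilent 4×180K protein-binding microarrays carried double-stranded probes, each with a 34-nt variable region. These regions held direct-repeat seeds, single-nucleotide variants, half-site ablations and random human genomic background sequences. Ligand-free nuclear receptor dimers were incubated on the arrays for 1 h, antibodies against each partner (one per run) detected binding, and scanned fluorescence was regression-normalized. Binding z-scores take the random background probes as reference.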

[2] = test system: PPARg:RXRa IVT, anti-PPARg (NR concentration 270 nM, RXRa partner concentration 90 nM)
Method in brief: as §1

[3] = test system: PPARg DBDmut:RXRa IVT, anti-PPARg (DBD mutation: PPARg1 K132A/R137A, NR concentration 270 nM, RXRa partner concentration 90 nM)
Method in brief: as §1

[4] = test system: PPARg DBDmut IVT, anti-PPARg (DBD mutation: PPARg1 K132A/R137A, NR concentration 270 nM)
Method in brief: as §1

[5] = test system: PPARg homodimer (NR concentration 180 nM)
Method in brief: as §1

[6] = test system: PXR:RXRa (NR concentration 270 nM, RXRa partner concentration 90 nM)
Method in brief: as §1

[7] = test system: PXR homodimer (NR concentration 270 nM)
Method in brief: as §1

[8] = test system: RARa:RXR (NR concentration 270 nM, RXRa partner concentration 90 nM)
Method in brief: as §1

[9] = test system: RARa homodimer (NR concentration 270 nM)
Method in brief: as §1

[10] = test system: RARb:RXRa (NR concentration 270 nM, RXRa partner concentration 90 nM)
Method in brief: as §1

| Sequence | PBM binding z-score [1] | PBM binding z-score [2] | PBM binding z-score [3] | PBM binding z-score [4] | PBM binding z-score [5] | PBM binding z-score [6] | PBM binding z-score [7] | PBM binding z-score [8] | PBM binding z-score [9] | PBM binding z-score [10] |
| --- | --- | --- | --- | --- | --- | --- | --- | --- | --- | --- |
| GCTAGTTGGTCAGTAAAAGGTCAAACACCGGTCG | 1.17 | 2.62 | -0.0315 | 0.251 | 4.94 | 5.21 | 1.94 | 6.29 | 1.53 | 4.13 |
| TTACCAAGCTGAGCTGAGGTCGTTGATCCAACTC | -0.796 | -0.588 | -0.701 | -1.02 | -1.16 | 1.06 | 0.0399 | 0.708 | -1.15 | 0.0389 |
| TCTAGTTGGTCACTGAGGTCACACACGACGGGTA | 2.68 | 4.25 | 2.09 | 2.11 | 4.13 | 4.97 | 2.81 | 5.06 | 2.05 | 4 |
| CAAACTAGGTAACAGAGGTCAAAGTCCGTGCGTA | 6.99 | 6.88 | 1.9 | 1.28 | 4.37 | 6 | 3.25 | 6.67 | 1.62 | 4.11 |
| AGATTGAGGTTATTAAGATCAGGGAATTGCGGTC | 2.3 | 2.34 | 0.654 | 0.969 | 1.25 | 1.32 | 0.669 | 1.33 | 0.972 | 1.41 |
| CCTTACGGGTCACTCCAGGTTATAGCTTCGGAGT | 3.23 | 3.56 | 0.585 | 0.163 | 2.23 | 4.98 | 0.446 | 3.52 | 1.34 | 3.72 |
| GCTGCTAGGTCAACTGACGGTCAGCTAAAGCTCG | 5.14 | 4.49 | 0.437 | -0.0795 | 4.42 | 2.08 | -0.874 | 4.58 | 1.05 | 4.56 |
| TCTCAGAGGACACGAAGGTCAGAGCTTTCCAGAG | 1.91 | 1.5 | -0.856 | -1.02 | 1.11 | 2.05 | 0.954 | 2.02 | -0.195 | 3.78 |
| TCTTGTAGAACAATAGAGGTTAAGAAAGTGCGCT | 1.83 | 1.45 | 0.641 | 0.472 | -0.0635 | 3.16 | 0.538 | 1.69 | 0.27 | 0.777 |
| TTACCAAGGTGAAAGCTCGTTGATGCACGCCTTG | 1.69 | 2.4 | 0.152 | -0.364 | -0.529 | -0.393 | -1 | 0.109 | -0.866 | 1.3 |
| TTACCAAGGTGAAGGTCGTTAATCCCTCTGTAGA | 1.67 | 3.05 | -0.743 | -0.257 | 0.621 | 1.28 | 0.0227 | 1.65 | -0.0474 | 1.98 |
| TCTAGTTGGTCACGGAGGTCACATACGACGGGTA | 2.69 | 4.21 | 1.22 | 1.14 | 2.46 | 4.38 | 1.7 | 4.13 | 1.16 | 3.84 |
| TCTAGTTGGTCAAAGGTCACACTCTCGAAATGCG | 3.65 | 6.05 | 1.12 | 1.37 | 5.48 | 5.85 | 1.74 | 7.41 | 3.43 | 4.92 |
| GGAACGAGGGCAAAGTTGACAGCATCTGTCGACG | 4.28 | 4.82 | 1.12 | 0.308 | 0.924 | 1.91 | 0.0135 | 2.66 | -0.5 | 2.65 |
| ACTCGGAGGACAAAGTTCAGAGCTACGCCAGTGA | 0.00289 | 1.33 | -0.512 | -0.633 | 1.27 | 1.98 | 1.2 | 1.47 | 0.278 | 2.97 |
| CGTCCAAAGTCATAGGAGGTCAGTGAAGACAGAT | 0.497 | 1.53 | 0.0341 | 0.213 | 1.59 | 3.35 | 1.12 | 2.86 | 1.34 | 2.7 |
| TCATATAGGTAAATGCTGGGTGAAAGTCCGATCT | 4.13 | 2.63 | 0.471 | 0.976 | 1.04 | 0.606 | 0.456 | 0.833 | 1.19 | 0.495 |
| CCTCGGAGGGCAGAAGGTCAGAGCTGTCCGCTTT | 0.357 | 0.981 | -1.69 | -1.6 | 0.905 | 1.94 | -0.405 | 2.53 | -0.604 | 3.69 |
| TCTTGTAGATCAGCTGGTTAAGAAAGCTGGCCAA | 1.46 | -0.0157 | -0.253 | -0.0877 | -0.903 | 0.0917 | -0.51 | 0.0228 | -0.485 | -0.526 |
| CTTCAAAGTTCAAGGTAACGTAACAGAAAGCAGC | 0.401 | 1.36 | 0.994 | 1 | 2.93 | 4.18 | 2.67 | 3.32 | 1.72 | 5.1 |
| GCTGCTAGGTCACGTTGGTCAGCTAACGGGTACG | 5.22 | 4.99 | 0.1 | -0.257 | 1.72 | 1.74 | -0.356 | 2.81 | -0.306 | 4.18 |
| ACTCGGAGGACAACGGTCAGAGCTACGCCAGTGA | 0.208 | 0.015 | -0.698 | -0.749 | -0.201 | -0.539 | -0.446 | -0.355 | 0.128 | 2 |
| TCTTGTAGATCAATAGAGGTTAGGAAAGTGCGCT | 2 | 0.75 | 0.694 | 0.358 | 0.823 | 2.06 | 0.156 | 1.41 | 0.518 | 0.535 |
